PubChem BioAssay
A number with no mark means an inactive call. A call without a number means that no potency is given here. For part of these data: Potency and affinity values are given separately. Activity calls are given as the source filed them. Unless noted, how the calls were made is not given here.

Legend:
[1] = antimalarial activity against Dd2 strain (AID 2302;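 active means growth inhibition above 50% at the single 2 µM test dose, taken to imply half-maximal potency below 2 µM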); conditions: P. falciparum Dd2 in RBCs, LDH growth readout, 72 h; at 2 µM; stronger effect = higher value
[2] = human hepatoma cell viability loss – ATP luminescence, cytotoxicity control for P. falciparum antimalarial project, primary screen (AID 2303;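 active means inhibition above 50%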); conditions: HepG2 viability, 24-48 h, at 10 µM, stronger effect = higher value
[3] = molecular target: L-lactate dehydrogenase (Plasmodium falciparum (isolate CDC / Honduras)) (UniProt Q27743); test: PfLDH activity inhibition – cell lysate, 3D7 strain, counter-screen for P. falciparum growth inhibition project (AID 2304); conditions: P. falciparum 3D7 crude extract, LDH APAD/NBT absorbance; at 2 µM; stronger effect = higher value
[4] = inhibition of 3D7 malaria parasite growth – strain 3D7 (AID 2306); conditions: P. falciparum 3D7 erythrocytic growth, LDH absorbance, 72 h; at 2 µM; stronger effect = higher value
[5] = molecular target: Calcium-dependent protein kinase 1 (Plasmodium falciparum (isolate 3D7)) (UniProt P62344); test: PfCDPK1 kinase inhibitors, biochemical, TCAMS library (AID 1159585; cut-off not given, nearly all actives have IC50 up to about 0.98 µM;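 further: inhibitors leave more ATP so luminescence rises with inhibition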); conditions: recombinant PfCDPK1, Kinase-Glo ATP depletion luminescence
[6] = molecular target: Plasmodium falciparum protein kinase 6 (PK6, PF3D7_1337100) (UniProt Q8IDW1); test: PfPK6 kinase inhibitors, biochemical, TCAMS library (AID 1159586); conditions: recombinant PfPK6, Kinase-Glo ATP depletion luminescence
[7] = molecular target: Protein kinase 7 (PK7), Plasmodium falciparum 3D7 (PF3D7_0213400) (UniProt Q7YTF7); test: inhibition of Plasmodium PK7 catalytic activity – biochemical, TCAMS antimalarial set, Kinase-Glo luminescence (AID 1159587); conditions: recombinant PfPK7, Kinase-Glo ATP depletion luminescence
[8] = molecular target: Calcium-dependent protein kinase 4 (Plasmodium falciparum (isolate 3D7)) (UniProt Q8IBS5); test: PfCDPK4 kinase inhibitors, biochemical, TCAMS library (AID 1159588; cut-off not given, nearly all actives have IC50 up to about 0.91 µM); conditions: recombinant PfCDPK4, Kinase-Glo ATP depletion luminescence
Calcium-dependent protein kinase 4 (Plasmodium falciparum (isolate 3D7)), sequence (Q8IBS5 whole entry, looked up): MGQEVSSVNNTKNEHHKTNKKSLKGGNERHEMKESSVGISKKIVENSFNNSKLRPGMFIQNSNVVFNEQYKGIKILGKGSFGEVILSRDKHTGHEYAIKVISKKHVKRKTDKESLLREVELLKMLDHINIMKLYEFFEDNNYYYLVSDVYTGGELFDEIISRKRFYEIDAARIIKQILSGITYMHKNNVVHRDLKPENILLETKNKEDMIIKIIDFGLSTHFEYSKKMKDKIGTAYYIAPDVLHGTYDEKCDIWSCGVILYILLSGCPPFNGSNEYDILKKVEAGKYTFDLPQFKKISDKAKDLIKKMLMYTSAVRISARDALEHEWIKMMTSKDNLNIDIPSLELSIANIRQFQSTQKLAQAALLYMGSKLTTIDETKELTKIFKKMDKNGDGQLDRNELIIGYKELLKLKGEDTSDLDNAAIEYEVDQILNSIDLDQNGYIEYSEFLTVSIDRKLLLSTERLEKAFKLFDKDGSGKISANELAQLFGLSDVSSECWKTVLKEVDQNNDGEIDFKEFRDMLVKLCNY

L-lactate dehydrogenase (Plasmodium falciparum (isolate CDC / Honduras)), sequence (Q27743 whole entry, looked up): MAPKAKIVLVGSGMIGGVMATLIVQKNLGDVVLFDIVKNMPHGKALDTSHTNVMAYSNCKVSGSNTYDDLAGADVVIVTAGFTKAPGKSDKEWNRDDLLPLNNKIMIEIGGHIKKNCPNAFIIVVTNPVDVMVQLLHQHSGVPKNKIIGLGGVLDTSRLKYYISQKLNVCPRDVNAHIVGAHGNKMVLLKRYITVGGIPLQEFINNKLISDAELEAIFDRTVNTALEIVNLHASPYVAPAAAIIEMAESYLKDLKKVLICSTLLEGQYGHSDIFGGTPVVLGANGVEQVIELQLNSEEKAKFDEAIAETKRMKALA
Plasmodium falciparum protein kinase 6 (PK6, PF3D7_1337100), sequence (Q8IDW1 1-305): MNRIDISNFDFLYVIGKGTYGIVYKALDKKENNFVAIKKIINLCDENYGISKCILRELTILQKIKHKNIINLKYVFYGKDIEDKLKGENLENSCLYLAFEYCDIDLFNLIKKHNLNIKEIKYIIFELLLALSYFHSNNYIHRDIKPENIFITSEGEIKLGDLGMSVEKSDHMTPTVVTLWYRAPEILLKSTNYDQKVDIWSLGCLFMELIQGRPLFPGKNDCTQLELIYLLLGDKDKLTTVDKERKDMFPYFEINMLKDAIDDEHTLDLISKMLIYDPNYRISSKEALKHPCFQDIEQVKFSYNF
Calcium-dependent protein kinase 1 (Plasmodium falciparum (isolate 3D7)), sequence (P62344 whole entry, looked up): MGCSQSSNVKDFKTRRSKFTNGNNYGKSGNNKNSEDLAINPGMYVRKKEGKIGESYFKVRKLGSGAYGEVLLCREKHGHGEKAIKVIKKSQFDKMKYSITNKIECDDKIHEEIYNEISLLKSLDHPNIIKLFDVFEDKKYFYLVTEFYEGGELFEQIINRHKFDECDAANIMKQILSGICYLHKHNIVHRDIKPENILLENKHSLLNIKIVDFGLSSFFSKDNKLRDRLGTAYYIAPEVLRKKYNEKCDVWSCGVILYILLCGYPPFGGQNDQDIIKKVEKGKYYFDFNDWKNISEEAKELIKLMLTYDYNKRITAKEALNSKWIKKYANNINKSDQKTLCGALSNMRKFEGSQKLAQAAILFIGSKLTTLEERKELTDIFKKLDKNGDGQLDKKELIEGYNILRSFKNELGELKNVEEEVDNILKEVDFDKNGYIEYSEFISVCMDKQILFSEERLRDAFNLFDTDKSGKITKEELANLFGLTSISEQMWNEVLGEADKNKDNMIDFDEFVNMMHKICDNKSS
Protein kinase 7 (PK7), Plasmodium falciparum 3D7 (PF3D7_0213400), sequence (Q7YTF7 1-343): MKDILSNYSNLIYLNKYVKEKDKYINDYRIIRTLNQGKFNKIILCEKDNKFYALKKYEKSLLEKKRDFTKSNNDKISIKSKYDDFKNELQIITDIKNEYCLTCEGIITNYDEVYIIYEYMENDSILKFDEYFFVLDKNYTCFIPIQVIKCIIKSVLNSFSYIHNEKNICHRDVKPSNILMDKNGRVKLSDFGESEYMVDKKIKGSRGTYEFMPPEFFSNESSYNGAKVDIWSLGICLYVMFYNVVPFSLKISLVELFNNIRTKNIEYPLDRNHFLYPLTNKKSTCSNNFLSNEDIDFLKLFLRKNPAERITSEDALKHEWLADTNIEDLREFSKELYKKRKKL

| Compound | growth inhibition [1] | inhibition [2] | inhibition [3] | growth inhibition [4] | outcome [5] | outcome [6] | outcome [7] | outcome [8] |
| --- | --- | --- | --- | --- | --- | --- | --- | --- |
| O=c1c2ccccc2[nH]c2nc3ccccc3c(Nc3ccccc3)c12 | 97% (active) | 8% | 6% | 98% (active) | inactive | inactive | inactive | inactive |
| O=C(NCCN1CCCCC1)c1cc2cc(-c3ccccc3)ccc2n1S(=O)(=O)c1ccccc1 | -1% | 15% | 2% | 90% (active) | inactive | inactive | inactive | inactive |
| Clc1ccc2c(NN=Cc3cccs3)ccnc2c1 | 96% (active) | -4% | 2% | 100% (active) | inactive | inactive | inactive | inactive |
| Cc1nc2ccccn2c1C1(O)C(=O)Nc2c(Cl)cc(Cl)cc21 (configuration not stated) | 62% (active) | -11% | -3% | 95% (active) | inactive | inactive | inactive | inactive |
| c1ccc(C2=NN=C(c3ccccn3)[C@H]3[C@H]4C[C@@H]([C@@H]23)[C@@H]2[C@H]4[C@H]3C[C@@H]2c2ccccc23)nc1 | 77% (active) | 39% | -3% | 98% (active) | inactive | inactive | inactive | inactive |
| CCCCC(CCCC)CN1C(=O)C(c2ccccc2)(c2ccccc2)N=C1N | 96% (active) | 28% | -3% | 96% (active) | inactive | inactive | inactive | inactive |
| Cn1c(=N)n(CC(=O)N2CCc3ccc(Cl)cc3C2Cc2ccc(Cl)c(Cl)c2)c2ccccc21 (configuration not stated) | 52% (active) | 99% (active) | -1% | 102% (active) | inactive | inactive | inactive | inactive |
| CCNC(=O)Nc1ccc(-c2ccc(-c3nc4c(C)cccc4[nH]3)s2)cc1 | 13% | 18% | -2% | 96% (active) | inactive | inactive | inactive | inactive |
| Cc1cccc2[nH]c(-c3ccc(-c4cccc(CNC5CCN(C)CC5)c4)s3)nc12 | 73% (active) | 21% | 2% | 98% (active) | inactive | inactive | inactive | inactive |
| Cc1[nH]cnc1CSCCNC(N)=NCCCCCCCCN=C(N)NCCSCc1nc[nH]c1C | 95% (active) | 24% | -10% | 96% (active) | inactive | inactive | inactive | inactive |
| O=c1cc(NC[C@@H]2CCC[C@@H]2NCc2ccc(Cl)c(Cl)c2)[nH]c2ccccc12 | 75% (active) | 9% | -1% | 100% (active) | inactive | inactive | inactive | inactive |
| CC(C)NCc1ccc(-c2ccc(CN3CCCC(c4ccccc4)C3)cc2)c(C(=O)NCC2CCCCC2)c1 (configuration not stated) | 53% (active) | 79% (active) | -3% | 97% (active) | inactive | inactive | inactive | inactive |
| O=C(Nc1ccc([N+](=O)[O-])cc1Cl)c1cc2ccccc2cc1O | 28% | 6% | 0% | 94% (active) | inactive | inactive | inactive | inactive |
| Cc1ccc(NC(=O)c2ccc(C(=O)NC3CCN(CC4CCCCC4)CC3)cc2)cc1 | 0% | 36% | -6% | 93% (active) | inactive | inactive | inactive | inactive |
| Cn1cnc(CCNC(=O)c2ccc(-c3ccc(-c4nc5ccc(C(F)(F)F)cc5[nH]4)s3)cc2)c1 | 99% (active) | 75% (active) | -2% | 102% (active) | inactive | inactive | inactive | inactive |
| Cc1cc(NCCC(=O)NCc2cccc(F)c2)nc(NCCc2ccc(F)cc2)n1 | 2% | 0% | -1% | 89% (active) | inactive | inactive | inactive | inactive |
| OC(CNC1CCCCC1)Cn1c2ccccc2c2ccccc21 (configuration not stated) | 92% (active) | 11% | 0% | 97% (active) | inactive | inactive | inactive | inactive |
| CCOc1c(Br)cc(C)cc1CNCCCNc1nc2ccccc2[nH]1 | 5% | 24% | 6% | 93% (active) | inactive | inactive | inactive | inactive |
| Cc1nc(C)c(CC(=O)Nc2ccc(-c3ccc(-c4nc5ccc(C(F)(F)F)cc5[nH]4)s3)cc2)s1 | 29% | 57% (active) | -8% | 90% (active) | inactive | inactive | inactive | inactive |
| Cc1ccc(C)c2sc(N(CCCn3ccnc3)C(=O)c3ccco3)nc12 | 63% (active) | 28% | 0% | 96% (active) | inactive | inactive | inactive | inactive |

| Compound | growth inhibition [1] | inhibition [2] | inhibition [3] | growth inhibition [4] | outcome [5] | outcome [6] | outcome [7] | outcome [8] |
| --- | --- | --- | --- | --- | --- | --- | --- | --- |
| FC(F)(F)c1ccc2nccc(NN=Cc3cccc(Cl)c3)c2c1 | 2% | -3% | -8% | 97% (active) | inactive | inactive | inactive | inactive |
| COc1ccc(-c2nc(NC(=O)CSc3ccc([N+](=O)[O-])cc3)sc2C)cc1 | 100% (active) | -6% | -1% | 101% (active) | inactive | inactive | inactive | inactive |
| CC(=O)Nc1nc(-c2ccccc2)[nH]c1C(N)=O | -2% | 10% | 4% | 99% (active) | inactive | inactive | inactive | inactive |
| CC1(C)N=C(N)N=C(N)N1c1ccc([N+](=O)[O-])cc1 | 1% | 3% | -3% | 93% (active) | inactive | inactive | inactive | inactive |
| CC1(C)N=C(N)N=C(N)N1OCCOc1ccc(Cc2ccccc2)cc1 | 26% | 62% (active) | 3% | 94% (active) | inactive | inactive | inactive | inactive |
| Cn1cncc1CNCc1ccc(-c2cccc(-c3nc4ccccc4[nH]3)c2)cc1 | 92% (active) | 19% | -1% | 101% (active) | inactive | inactive | inactive | inactive |
| CC(Cc1ccc(OCCCCOc2ccccc2)cc1)NCCc1ccc(Oc2ccccc2)cc1 (configuration not stated) | 95% (active) | 99% (active) | 5% | 89% (active) | inactive | inactive | inactive | inactive |
| N#Cc1cccc(/C=C/C(=O)NC2CCC(CCN3CCc4ccc(-c5cnccn5)cc4CC3)CC2)c1 (configuration not stated) | 47% | 22% | -1% | 93% (active) | inactive | inactive | inactive | inactive |
| C=CCOC(=O)N1CCC(CNCc2cccc(-c3cccc(-c4nc5ccc(F)cc5[nH]4)c3)c2)C1 (configuration not stated) | 49% | 20% | 0% | 102% (active) | inactive | inactive | inactive | inactive |
| CCN(CC)CCN(Cc1ccc(-c2ccc(C(F)(F)F)cc2)cc1)C(=O)CN1C(CCc2cccc(F)c2F)=NS(=O)(=O)c2ccccc21 | 49% | 36% | -1% | 101% (active) | inactive | inactive | inactive | inactive |
| CCCCCCN(C(=O)OCc1ccccc1)[C@@H]1CCN(C(=O)OC(C)(C)C)C[C@H]1C(=O)OCC | 96% (active) | 9% | -6% | 96% (active) | inactive | inactive | inactive | inactive |
| Cc1ccc(-n2cc(CNCC3CCN(CCO)CC3)c(-c3ccc(F)cc3)n2)cc1 | 18% | 29% | -1% | 91% (active) | inactive | inactive | inactive | inactive |
| COC(=O)c1c(NC(=O)c2cccc(C(F)(F)F)c2)sc2c1CCN(Cc1ccccc1)C2 | 61% (active) | 9% | 0% | 84% (active) | inactive | inactive | inactive | inactive |
| CN1CCN(CCc2ccc3nc(-c4csc(Cc5cc(Cl)ccc5OCc5ccccc5)n4)[nH]c3c2)CC1 | 97% (active) | 30% | -1% | 101% (active) | inactive | inactive | inactive | inactive |
| COc1ccc(-c2cc(C(=O)Nc3ccc(CCCN(C)Cc4ccc(OC)c(OC)c4)cc3)c3ccccc3n2)cc1 | 47% | 40% | -3% | 92% (active) | inactive | inactive | inactive | inactive |
| Cc1cc(NN=Cc2ccccc2F)c2cccc(C)c2n1 | 14% | 7% | -2% | 102% (active) | inactive | inactive | inactive | inactive |
| Cc1cc(CN2CC[C@H](NC(=O)c3ccc(Cl)c(Cl)c3)C2)ccc1OC1CCN(C)C1 (some centres not stated) | 24% | 71% (active) | -3% | 101% (active) | inactive | inactive | inactive | inactive |
| COc1ccc2ncc(F)c(CCN3C[C@H](CNCc4ccc(F)cc4)[C@H](O)C3)c2n1 | 21% | 38% | -1% | 93% (active) | inactive | inactive | inactive | inactive |
| CCOC(=O)c1ccc(NC(=O)Nc2cccc(-c3cccc(-c4nc5ccccc5[nH]4)c3)c2)cc1 | 99% (active) | 76% (active) | -3% | 100% (active) | inactive | inactive | inactive | inactive |
